# In PubChem BioAssay:
# Calls of active or inactive are those of the source.
# Experiments:
# Albumin (Bos taurus) = Albumin (Bos taurus) (UniProt P02769); assay: compounds binding labelled BSA control protein – biochemical, small-molecule microarray, Alexa647 label, 635/667 nm fluorescence, artefact control for SMM control protein annotation, profiling panel (AID 1118); conditions: BSA-A647 binding, fluorescence 635 nm, higher = more signal;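 also: score merges 667 nm emission intensity and signal-to-noise per printed compound spot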
# [1] = probe aXIP binding to arrayed compounds – biochemical, NeuroSMM set, 635/667 nm fluorescence, primary screen (AID 1119); conditions: small-molecule microarray, higher = more signal, called active from +8 up or from −8 down;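 also: probe is the protein aXip251-270 applied at 1 µg/mL to compound-printed slides; binding of probe to printed compounds measured as 667 nm fluorescence plus signal to noise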
# [2] = probe aNOTCH3 binding on compound microarray – biochemical, small-molecule microarray, 635/667 nm fluorescence, primary screen (AID 1120); conditions: higher = more signal;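 also: probe is a biotin-tagged antibody raised against NOTCH3 rather than NOTCH3 protein; score merges spot fluorescence near 667 nm with spot signal to noise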
# [3] = probe aNOTCH2 binding on compound microarray – biochemical, small-molecule microarray, 635/667 nm fluorescence, primary screen (AID 1121); conditions: higher = more signal;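 also: score merges feature fluorescence read at 667 nm with its signal to noise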
# [4] = biological target: Carbonic anhydrase 2 (Homo sapiens) (UniProt P00918); assay: compounds binding carbonic anhydrase 2 – biochemical, small-molecule microarray, Alexa647-labelled CAII, profiling panel (AID 1122); conditions: CAII-A647 binding fluorescence, higher = more signal
# [5] = COS7 lysate on small-molecule microarray, probe aHis, 635 nm (AID 1123); conditions: COS7 cell lysate, fluorescence, higher = more signal;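 also: z-score combines 667nm fluorescence intensity with signal-to-noise per printed compound spot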
# [6] = probe aLAP1 signal on lysate-treated microarray – cell lysate, small-molecule microarray, COS7 lysate, primary screen (AID 1124); conditions: probe aLAP1, fluorescence, higher = more signal;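 also: lysate comes from COS7 cells expressing LAP1 and is applied at 0.3 µg/mL; score merges spot fluorescence near 667 nm with signal-to-noise over triplicate slides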
# Sam68 (KHDRBS1) = assay: compounds binding KHDRBS1 protein – biochemical, small-molecule microarray, 635 nm fluorescence, primary screen (AID 1125); conditions: higher = more signal;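 also: score merges 667 nm channel intensity with signal to noise over triplicate slides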
# [7] = test system: Chordin-like protein 2 (CHRDL2); assay: compounds binding chordin-like 2 – biochemical, small-molecule microarray, 635 nm fluorescence, primary screen (AID 1126); conditions: fluorescence 635 nm, higher = more signal;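 also: printed compound slides probed with Chrdl2 protein at 4 µg/mL for 1 h at 4 C; score merges 667 nm emission intensity with signal to noise over three replicate slides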
# [8] = biological target: Concanavalin-A (Canavalia ensiformis) (UniProt P02866); assay: compounds binding concanavalin A lectin – biochemical, small-molecule microarray, Alexa647 label, 635 nm, artefact control for SMM control protein annotation, primary screen (AID 1127); conditions: ConA-A647 binding fluorescence, higher = more signal;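 also: z combines 667 nm emission intensity with signal-to-noise across three replicate slides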
# [9] = compounds binding Alexa647 anti-His antibody – biochemical, small-molecule microarray, 635 nm fluorescence, artefact control for SMM control protein annotation, primary screen (AID 1128); conditions: higher = more signal;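 also: score merges feature fluorescence with signal-to-noise for each printed compound spot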
# [10] = test system: Human papillomavirus type 1a E7 protein (residues 1-88); assay: HPV1a E7 small-molecule binders, primary screen, biochemical, small-molecule microarray, residues 1-88, 635 nm (AID 1129); conditions: small-molecule microarray binding, fluorescence 635 nm; higher = more signal
# [11] = biological target: Focal adhesion kinase 1 (Homo sapiens) (UniProt Q05397); assay: PTK2 protein binding on printed compound slides – biochemical, small-molecule microarray, 635/667 nm fluorescence, BSA, DTT, primary screen (AID 1130); conditions: 635 nm fluorescence, higher = more signal;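 also: composite of spot emission at 667 nm and signal to noise over triplicate slides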
# [12] = test system: Fibrinogen (Alexa647-labelled); assay: Alexa647-fibrinogen binding to printed small molecules – biochemical, small-molecule microarray, 635/667 nm fluorescence, artefact control for SMM control-protein annotation, profiling panel (AID 1131); conditions: fibrinogen-A647 binding fluorescence, higher = more signal;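 also: z-score merges 667 nm fluorescence with per-spot signal-to-noise over triplicate slides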
# [13] = biological target: Follistatin (Homo sapiens) (UniProt P19883); assay: FST protein binding to printed compounds – biochemical, small-molecule microarray, 635/667 nm fluorescence, primary screen (AID 1132); conditions: 635 nm fluorescence, higher = more signal
# [14] = biological target: Fibroblast growth factor 2 (Homo sapiens) (UniProt P09038); assay: basic fibroblast growth factor binding to printed compounds – biochemical, small-molecule microarray, 635/667 nm fluorescence, primary screen (AID 1133); conditions: FGF2, fluorescence 635/667, higher = more signal
# [15] = JC-1 mitochondrial potential readout, lung cancer cells – cell-based, A549, JC-1 fluorescence, basal, 24 h, 100 nL, profiling panel (AID 1138); conditions: higher = more signal;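 also: A549 lung adenocarcinoma cells under basal conditions with no added stimulus; test concentration not given here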
# Lefty1 = Lefty1 protein binding to printed compounds – biochemical, small-molecule microarray, 635/667 nm fluorescence, primary screen (AID 1139); conditions: fluorescence 635/667, higher = more signal
# [16] = test system: wheat germ agglutinin (Triticum aestivum), Alexa647-labelled; assay: Alexa647-WGA lectin binding to printed small molecules – biochemical, small-molecule microarray, 635/667 nm fluorescence, artefact control for SMM control-protein annotation, profiling panel (AID 1140); conditions: WGA-A647 binding, 635 nm fluorescence, higher = more signal;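 also: score merges 667 nm feature emission with signal to noise over triplicate slides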
# [17] = biological target: Luciferin 4-monooxygenase (Photinus pyralis) (UniProt P08659); assay: inhibition of purified Photinus pyralis luciferase – biochemical, luminescence, purified enzyme, 2006 set, primary screen (AID 1141); conditions: purified firefly luciferase, SteadyGlo luminescence, 30 min; higher = more signal, called active from +8 up or from −8 down;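 also: cell-free assay with purified firefly luciferase at 100 ng per well in PBS; test concentration not given here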
# Sequence of Luciferin 4-monooxygenase (Photinus pyralis) (P08659 whole entry, looked up): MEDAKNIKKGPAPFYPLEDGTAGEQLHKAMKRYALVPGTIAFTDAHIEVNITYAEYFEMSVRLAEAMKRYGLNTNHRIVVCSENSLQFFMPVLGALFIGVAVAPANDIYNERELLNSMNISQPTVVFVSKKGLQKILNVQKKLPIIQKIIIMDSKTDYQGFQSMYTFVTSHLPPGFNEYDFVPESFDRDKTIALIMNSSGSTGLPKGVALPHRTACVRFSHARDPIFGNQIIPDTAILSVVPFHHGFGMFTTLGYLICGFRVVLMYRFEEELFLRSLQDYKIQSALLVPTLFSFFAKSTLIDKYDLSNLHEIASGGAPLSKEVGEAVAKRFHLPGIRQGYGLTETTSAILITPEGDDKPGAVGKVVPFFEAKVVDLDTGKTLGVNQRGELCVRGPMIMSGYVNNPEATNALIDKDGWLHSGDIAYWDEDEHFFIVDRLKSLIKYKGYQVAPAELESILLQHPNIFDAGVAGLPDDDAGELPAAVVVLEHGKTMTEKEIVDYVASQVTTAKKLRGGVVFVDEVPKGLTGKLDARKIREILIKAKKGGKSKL
# Sequence of Follistatin (Homo sapiens) (P19883 whole entry, looked up): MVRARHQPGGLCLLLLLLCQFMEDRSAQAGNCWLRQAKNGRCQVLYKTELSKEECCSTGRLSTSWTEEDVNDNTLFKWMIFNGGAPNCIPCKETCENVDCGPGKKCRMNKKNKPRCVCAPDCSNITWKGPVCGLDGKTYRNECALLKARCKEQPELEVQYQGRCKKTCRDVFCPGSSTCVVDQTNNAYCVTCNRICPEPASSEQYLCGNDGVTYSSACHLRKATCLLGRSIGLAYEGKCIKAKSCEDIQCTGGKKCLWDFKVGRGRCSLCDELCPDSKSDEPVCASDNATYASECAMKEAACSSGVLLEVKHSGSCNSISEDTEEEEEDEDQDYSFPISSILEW
# Sequence of Focal adhesion kinase 1 (Homo sapiens) (Q05397 whole entry, looked up): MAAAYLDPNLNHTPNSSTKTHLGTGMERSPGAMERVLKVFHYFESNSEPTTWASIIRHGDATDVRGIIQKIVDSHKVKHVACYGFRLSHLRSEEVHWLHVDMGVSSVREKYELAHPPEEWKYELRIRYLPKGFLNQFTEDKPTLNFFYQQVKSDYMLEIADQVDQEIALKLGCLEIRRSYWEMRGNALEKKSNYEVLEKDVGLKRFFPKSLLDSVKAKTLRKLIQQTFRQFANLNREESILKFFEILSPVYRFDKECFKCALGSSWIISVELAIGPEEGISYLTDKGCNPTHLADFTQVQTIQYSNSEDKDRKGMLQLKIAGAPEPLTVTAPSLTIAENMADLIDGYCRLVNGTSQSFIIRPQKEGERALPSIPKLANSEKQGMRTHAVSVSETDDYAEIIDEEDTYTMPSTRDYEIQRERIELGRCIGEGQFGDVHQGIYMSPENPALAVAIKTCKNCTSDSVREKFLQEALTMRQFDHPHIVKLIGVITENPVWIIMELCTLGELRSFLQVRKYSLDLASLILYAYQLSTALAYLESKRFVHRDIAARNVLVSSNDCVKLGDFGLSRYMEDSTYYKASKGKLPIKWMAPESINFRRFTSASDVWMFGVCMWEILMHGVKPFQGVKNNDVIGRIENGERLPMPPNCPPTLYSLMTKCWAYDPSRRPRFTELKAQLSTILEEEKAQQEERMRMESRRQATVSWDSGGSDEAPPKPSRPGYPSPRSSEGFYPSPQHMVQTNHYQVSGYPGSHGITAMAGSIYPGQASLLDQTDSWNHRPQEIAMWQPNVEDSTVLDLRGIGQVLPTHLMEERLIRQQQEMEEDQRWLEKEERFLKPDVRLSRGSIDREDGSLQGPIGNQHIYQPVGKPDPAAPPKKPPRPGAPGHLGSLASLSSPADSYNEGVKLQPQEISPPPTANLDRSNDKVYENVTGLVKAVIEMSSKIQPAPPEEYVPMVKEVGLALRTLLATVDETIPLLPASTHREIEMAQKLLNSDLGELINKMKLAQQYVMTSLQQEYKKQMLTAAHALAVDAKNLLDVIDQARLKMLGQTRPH
# Sequence of Albumin (Bos taurus) (P02769 whole entry, looked up): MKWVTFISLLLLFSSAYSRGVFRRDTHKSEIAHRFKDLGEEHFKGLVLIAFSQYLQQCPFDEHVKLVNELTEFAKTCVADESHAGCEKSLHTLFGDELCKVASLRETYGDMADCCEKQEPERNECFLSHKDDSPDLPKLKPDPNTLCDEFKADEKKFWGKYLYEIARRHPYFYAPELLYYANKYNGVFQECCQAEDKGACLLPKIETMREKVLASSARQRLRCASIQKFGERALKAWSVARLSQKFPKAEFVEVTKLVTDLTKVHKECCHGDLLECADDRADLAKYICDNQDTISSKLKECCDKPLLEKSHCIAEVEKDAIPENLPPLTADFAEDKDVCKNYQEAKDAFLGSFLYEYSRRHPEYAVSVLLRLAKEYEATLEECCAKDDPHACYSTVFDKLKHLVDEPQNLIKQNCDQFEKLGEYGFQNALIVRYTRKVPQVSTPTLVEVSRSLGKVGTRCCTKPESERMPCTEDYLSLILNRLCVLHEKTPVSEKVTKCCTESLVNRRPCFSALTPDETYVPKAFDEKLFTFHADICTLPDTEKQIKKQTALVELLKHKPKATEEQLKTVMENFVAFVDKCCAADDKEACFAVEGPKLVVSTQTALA
# Sequence of Concanavalin-A (Canavalia ensiformis) (P02866 whole entry, looked up): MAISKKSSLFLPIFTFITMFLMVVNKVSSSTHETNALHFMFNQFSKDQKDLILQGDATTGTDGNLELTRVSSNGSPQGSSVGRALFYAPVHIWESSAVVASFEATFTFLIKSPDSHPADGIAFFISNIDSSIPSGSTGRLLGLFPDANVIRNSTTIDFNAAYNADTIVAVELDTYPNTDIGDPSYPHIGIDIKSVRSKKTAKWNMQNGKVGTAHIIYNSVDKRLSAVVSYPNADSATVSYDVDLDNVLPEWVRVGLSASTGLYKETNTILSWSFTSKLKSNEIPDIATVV
# Sequence of Fibroblast growth factor 2 (Homo sapiens) (P09038 whole entry, looked up): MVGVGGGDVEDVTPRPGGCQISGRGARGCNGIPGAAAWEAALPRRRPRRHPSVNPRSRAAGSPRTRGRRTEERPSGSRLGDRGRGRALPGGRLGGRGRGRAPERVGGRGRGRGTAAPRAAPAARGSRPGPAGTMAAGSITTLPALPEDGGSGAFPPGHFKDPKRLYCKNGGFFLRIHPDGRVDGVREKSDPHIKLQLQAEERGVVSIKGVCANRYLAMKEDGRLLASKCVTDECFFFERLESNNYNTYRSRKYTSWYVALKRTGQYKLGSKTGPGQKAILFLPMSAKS
SMILES,composite z-score (Albumin (Bos taurus)),composite Z-score [1],composite z-score [2],composite z-score [3],composite z-score [4],composite z-score [5],composite z-score [6],composite z-score (Sam68 (KHDRBS1)),composite z-score [7],composite z-score [8],composite z-score [9],composite z-score [10],composite z-score [11],composite z-score [12],composite z-score [13],composite z-score [14],z-score [15],composite z-score (Lefty1),composite z-score [16],z-score [17]
CCOC(=O)C[C@H]1[C@H](OC(=O)c2ccccc2-c2ccccc2)[C@@H](NC(=O)c2ccc(-c3ccccc3)cc2)c2cc(OCCCO)ccc2N1C(=O)c1ccccc1,0.822,0.148 (inactive),0.0456,-0.11,0.222,0.961,-0.133,1.23,0.225,0.534,0.426,0.78,0.177,0.58,0.77,0.466,1.39,0.935,0.17,-0.0993 (inactive)
O=C1C2C=CC(C(O)c3ccc(-c4ccccc4)s3)N(Nc3ccccc3F)C2C(=O)N1c1ccccc1 (stereo not given),0.822,0.446 (inactive),0.113,0.149,0.69,2.09,0.335,1.29,-0.0798,1.12,1.29,1.21,0.816,0.997,1.18,1.16,-1.12,0.133,0.994,-0.324 (inactive)
C=CCNC(=O)[C@@H]1[C@H]2C(=O)O[C@H](c3ccccc3)[C@H](c3ccccc3)N2[C@H](c2ccccc2OCCO)[C@@]12C(=O)N(C(=O)OCCOC)c1ccc(C#CCC(C(=O)OC)C(=O)OC)cc12,0.718,1.26 (inactive),1.41,0.526,0.505,3.05,1.33,1.32,1.49,1.15,1.39,1.23,1.25,0.896,1.04,1.42,-0.453,1.11,1.12,0.112 (inactive)
CO[C@H]1O[C@H](CO)[C@@H](OC(=O)Nc2ccccc2-c2ccccc2)[C@H](OC(=O)Nc2ccccc2-c2ccccc2)[C@H]1OC(=O)Nc1ccccc1-c1ccccc1,0.784,0.341 (inactive),0.275,-0.0759,0.503,1.96,-0.32,1.3,0.0309,1.15,2.54,1.27,0.464,1.02,1.3,1.63,0.147,0.644,0.745,-1.35 (inactive)
CCOC(=O)C1=CC[C@@H](c2cccc(Cl)c2)N(S(=O)(=O)c2ccc(C)cc2)[C@H]1c1ccc(C#N)cc1,1.01,0.272 (inactive),0.159,0.0747,0.728,2.86,0.668,1.29,-0.0727,1.11,0.931,1.26,0.444,0.716,0.938,0.56,1.22,1.09,0.985,1.35 (inactive)
O=P(NCC1(CC2(c3ccccc3)CO2)CC1)(c1ccccc1)c1ccccc1 (stereo not given),0.0287,-0.187 (inactive),-0.159,-0.0451,0.692,2.49,0.106,-0.31,-0.821,-0.805,0.618,0.376,0.338,-1.05,-1.23,-1.36,1.11,-2.28,-0.0073,1.33 (inactive)
[N-]=[N+]=NCc1ccccc1C[C@]1(C(=O)NCc2ccccc2)COC(c2ccc(OCCCO)cc2)=N1,0.632,0.452 (inactive),0.112,-0.0814,0.644,1.89,0.784,1.3,-0.694,0.612,0.519,1.16,1.11,0.948,0.101,0.661,-0.221,-0.0991,0.762,-0.169 (inactive)
NC(=O)[C@@]1(CCS(=O)(=O)c2ccccc2)N=C(c2ccc(OCCCO)cc2)O[C@H]1c1ccccc1,0.737,-0.0775 (inactive),0.0793,-0.0531,0.801,2.86,0.821,1.2,-1.12,1.14,2.14,1.27,0.533,1.02,0.78,-0.507,-0.309,-0.0434,1.17,0.155 (inactive)
[N-]=[N+]=NCc1ccccc1C[C@]1(C(N)=O)N=C(c2ccc(OCCCO)cc2)O[C@H]1c1ccccc1N=[N+]=[N-],0.421,-0.338 (inactive),0.327,0.0185,0.513,1.46,0.312,1.23,-0.652,1.09,2.21,1.19,0.394,0.751,0.847,-0.386,-0.542,0.0874,1.03,-10.3 (active)
